# Laboratory results from PubChem BioAssay.
# Target: Fibroblast growth factor 2 (Homo sapiens) (UniProt P09038)
# Assay: basic fibroblast growth factor binding to printed compounds – biochemical, small-molecule microarray, 635/667 nm fluorescence, primary screen (AID 1133)
# Conditions: FGF2, fluorescence 635/667, higher = more signal
# Fibroblast growth factor 2 (Homo sapiens), sequence (P09038 whole entry, looked up): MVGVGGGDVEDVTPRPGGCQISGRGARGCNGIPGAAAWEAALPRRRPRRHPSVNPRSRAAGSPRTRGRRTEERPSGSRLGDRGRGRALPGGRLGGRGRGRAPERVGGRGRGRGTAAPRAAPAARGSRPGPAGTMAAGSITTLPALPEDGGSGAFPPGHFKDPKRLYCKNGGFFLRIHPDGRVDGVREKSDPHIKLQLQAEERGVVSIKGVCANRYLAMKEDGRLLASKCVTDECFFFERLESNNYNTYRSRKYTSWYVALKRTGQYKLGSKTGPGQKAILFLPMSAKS
row,SMILES,composite z-score
1,CC(C)N1CC=CC23O[C@@H]4C=CCOC(=O)[C@@H]4[C@H]2C(=O)N(CCCCCO)[C@@H]3C1=O (stereo partly drawn),-0.377
2,[N-]=[N+]=Nc1ccccc1C[C@@]1(C(=O)N2CCCCC2)N=C(c2ccc(OCCCO)cc2)O[C@@H]1c1ccccc1,0.11
3,OCC1C=C(/C=C/c2ccccc2)CN1Cc1ccccc1Br (stereo not drawn),1.39
4,C=CC[C@@]1(C(=O)N2CCCCC2)N=C(c2ccc(OCCCO)cc2)O[C@@H]1c1ccccc1N=[N+]=[N-],0.162
5,CO[C@H]1O[C@H](CO)[C@@H](OC(=O)Nc2ccc(Oc3ccccc3)cc2)[C@H](OC(=O)Nc2ccc3c(c2)OCO3)[C@@H]1OC(=O)Nc1ccc2c(c1)OCO2,1.2
6,COCCOC(=O)N1C(=O)[C@@]2(c3ccccc31)[C@H](C(=O)N1CCc3cc(OC)c(OC)cc3C1)[C@H]1C(=O)O[C@H](c3ccccc3)[C@H](c3ccccc3)N1[C@@H]2c1ccc(O)cc1,1.26
7,CCCCC(=C=CC[C@@H](O)c1cccc(OCCO)c1)C[C@@H](O)c1ccccn1,0.605
8,CCOC(=O)C[C@H]1[C@H](OC(=O)c2cc3ccccc3oc2=O)[C@@H](NC(=O)CC(C)C)c2cc(OCCCO)ccc2N1C(=O)c1ccccc1,0.427
9,CC(C)(C)OC(=O)CC[C@@]1(C(=O)N2CCCCC2)N=C(c2ccc(OCCCO)cc2)O[C@@H]1c1ccccc1,1.04
10,Cc1ccc(S(=O)(=O)N2C[C@@H](C(=O)O)[C@H](Sc3ccccc3)C[C@H]2c2ccccc2)cc1,-0.194
11,O=C1[C@H]2C=C(Br)[C@H](C[C@@H]2OCCCCCCO)[C@@]12CO2,0.263
12,COc1ccc(C(=O)Nc2cccc(CN3C(=O)[C@]4(O[C@H](CCn5cc(CCO)nn5)[C@@H]([Si](C)(C)c5ccc(OC)cc5)[C@@H]4C)c4ccccc43)c2)cc1,0.188
13,C=C[C@H](C)[C@@H](OC(=O)Nc1ccc(SC)cc1)c1ccc(O)c2ccccc12,1.54
14,COCCOC(=O)N1C(=O)[C@@]2(c3cc(C#CC4(O)CCCCCC4)ccc31)[C@H](C(=O)Nc1nc3ccccc3s1)[C@H]1C(=O)O[C@H](c3ccccc3)[C@H](c3ccccc3)N1[C@@H]2c1ccccc1OCCO,1.37
15,C=CCC(OC(C)=O)[C@@H]1[C@@H](N(Cc2ccc(-c3ccccc3)cc2)C(=O)Cc2ccc(F)cc2)c2cc(OCCCO)ccc2N1C(=O)c1ccc2ccccc2c1 (stereo partly drawn),0.288
16,CN(C)CCCC[C@@H]1NC(=O)[C@H]2C[C@@H](C(=O)NCCCCCN)[C@@H](c3cccc(OCCO)c3)N2C1=O,1.22
17,C=CC[C@]1(C(=O)NCc2ccccc2)N=C(c2ccc(OCCCO)cc2)O[C@H]1c1ccccc1CN=[N+]=[N-],1.09
18,O=C(CS)NCCCCCNC(=O)[C@@H]1C[C@@H]2C(=O)NCC(=O)N2[C@@H]1c1ccc(O)cc1,1.24
19,C=CCC(OC(C)=O)[C@@H]1[C@@H](N(Cc2ccc(-c3cccc(C(F)(F)F)c3)o2)C(=O)c2cccc3ccccc23)c2cc(OCCCO)ccc2N1C(=O)Cc1ccc2ccccc2c1 (stereo partly drawn),-0.129
20,C=CCC(OC(C)=O)[C@@H]1[C@@H](N(Cc2ccc(-c3cccc(C(F)(F)F)c3)o2)C(=O)Cc2ccc(OC)cc2)c2cc(OCCCO)ccc2N1C(=O)c1ccc2ccccc2c1 (stereo partly drawn),-0.522
21,CC(C)CN1C(=O)[C@@]2(c3ccc([N+](=O)[O-])cc3)CC(=O)N(C3CCCCC3)[C@@H]2c2ccc(CO)cc21,-0.875
22,O=C1C2C=CC(C(O)C=Cc3ccc([N+](=O)[O-])cc3)N(n3cnnc3)C2C(=O)N1Cc1ccccc1 (stereo not drawn),-0.0745
23,O=C1O[C@H](c2ccccc2)[C@H](c2ccccc2)N2[C@H]1[C@@H](C(=O)NC[C@H](O)c1ccccc1)[C@]1(C(=O)Nc3ccc(C#CC4=CCCCC4)cc31)[C@H]2c1ccccc1OCCO,0.198
24,O=C1NC(=O)C2C1C=CC(C(O)c1ccc(I)cc1)N2Nc1ccc(Cl)cc1Cl (stereo not drawn),-0.451
25,CC(C)CCC[C@@H](C)[C@H]1CC[C@@]2(C)C3=C(CC[C@]12C)[C@@]1(C)CC[C@H](OC(=O)c2ccc(C(F)(F)F)nc2)C(C)(C)C1CC3 (stereo partly drawn),0.695
26,CC(C)(C)OC(=O)CC[C@]1(C(=O)NCCN2CCOCC2)COC(c2ccc(OCCCO)cc2)=N1,1.78
27,CN1C(=O)C2C=CC(C(O)c3ccccc3)N(N3CCCCC3)C2C1=O (stereo not drawn),-0.234
28,CC[C@@H]1C=C(C(=O)O)[C@H](c2cccc3ccccc23)N1S(=O)(=O)c1ccc(C)cc1,0.108
